Hit rate of the full screen: of about 5,500 compounds, about 2,000 (36%) were called active. Another 18% or so got no clear call; they are omitted. No stated cut-off is given here; in the data, active means normalized growth mostly below about 0.91 (no sharp cut-off); inconclusive means no clear call, values can overlap the other calls; inactive means mostly above about 0.92. The list shows a part of the results.
Test: chemical genetic growth profiling, strain panel (AID 1159580);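 further: tested at 20 µM; growth read once vehicle control cultures reached saturation at 30 °C; 1 = growth at the plate median or of vehicle wells; lower values mean less growth of the strain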
Settings: growth OD

Measured: normalized growth

Cc1c(C(N)=O)cc([N+](=O)[O-])cc1[N+](=O)[O-]
inactive: S. cerevisiae deletion strains, locus YJR066W, strain TOR1, hits give low values 0.991 | S. cerevisiae deletion strains, locus YKL009W, strain mrt4, hits give low values 0.972 | S. cerevisiae deletion strains, locus YKL068W, hits give low values 0.982 | S. cerevisiae deletion strains, locus YKL085W, strain MDH1 (second series), hits give low values 1.02 | S. cerevisiae deletion strains, locus YKL085W, strain MDH1, hits give low values 1.02 | S. cerevisiae deletion strains, locus YKL160W, strain elf1, hits give low values 0.988 | S. cerevisiae deletion strains, locus YKL190W, strain CNB1, hits give low values 0.996 | S. cerevisiae deletion strains, locus YKR001C, strain vps1, hits give low values 0.993 | S. cerevisiae deletion strains, locus YKR026C, strain gcn3, hits give low values 1.02 | S. cerevisiae deletion strains, locus YKR091W, strain srl3, hits give low values 1.02 | S. cerevisiae deletion strains, locus YLL001W, strain dnm1, hits give low values 1.02 | S. cerevisiae deletion strains, locus YLL026W, hits give low values 1.02 | S. cerevisiae deletion strains, locus YLL041C, strain sdh2, hits give low values 1.02 | S. cerevisiae deletion strains, locus YLR027C, strain aat2, hits give low values 1.01 | S. cerevisiae deletion strains, locus YLR039C, strain RIC1, hits give low values 0.988 | S. cerevisiae deletion strains, locus YLR058C, strain SHM2, hits give low values 0.99 | S. cerevisiae deletion strains, locus YLR102C, strain apc9, hits give low values 0.97 | S. cerevisiae deletion strains, locus YLR113W, strain HOG1, hits give low values 1.07 | S. cerevisiae deletion strains, locus YLR221C, strain rsa3, hits give low values 1.03 | S. cerevisiae deletion strains, locus YLR258W, strain gsy2, hits give low values 1.04 | S. cerevisiae deletion strains, locus YLR262C, strain YPT6 (second series), hits give low values 1.02 | S. cerevisiae deletion strains, locus YLR262C, strain YPT6, hits give low values 1.01 | S. cerevisiae deletion strains, locus YLR268W, strain sec22, hits give low values 0.979 | S. cerevisiae deletion strains, locus YLR320W, strain mms22, hits give low values 1.05 | S. cerevisiae deletion strains, locus YLR330W, strain CHS5, hits give low values 0.994 | S. cerevisiae deletion strains, locus YLR342W, strain FKS1 (second series), hits give low values 0.984 | S. cerevisiae deletion strains, locus YLR342W, strain FKS1, hits give low values 1.02 | S. cerevisiae deletion strains, locus YLR357W, strain rsc2, hits give low values 0.999 | S. cerevisiae deletion strains, locus YLR370C, strain arc18, hits give low values 1.04 | S. cerevisiae deletion strains, locus YLR371W, strain rom2, hits give low values 0.963 | S. cerevisiae deletion strains, locus YLR384C, strain iki3, hits give low values 1.03 | S. cerevisiae deletion strains, locus YLR418C, strain cdc73, hits give low values 0.972 | S. cerevisiae deletion strains, locus YML016C, strain PPZ1, hits give low values 0.989 | S. cerevisiae deletion strains, locus YML032C, strain rad52, hits give low values 0.978 | S. cerevisiae deletion strains, locus YML120C, strain ndi1, hits give low values 1.03 | S. cerevisiae deletion strains, locus YML124C, strain tub3, hits give low values 0.979 | S. cerevisiae deletion strains, locus YMR058W, strain fet3, hits give low values 1.01 | S. cerevisiae deletion strains, locus YMR078C, strain ctf18, hits give low values 0.976 | S. cerevisiae deletion strains, locus YMR125W, strain sto1, hits give low values 0.962 | S. cerevisiae deletion strains, locus YMR129W, hits give low values 1.02 | S. cerevisiae deletion strains, locus YMR205C, strain PFK2, hits give low values 1 | S. cerevisiae deletion strains, locus YMR223W, strain ubp8, hits give low values 0.98 | S. cerevisiae deletion strains, locus YMR231W, strain pep5, hits give low values 1.03 | S. cerevisiae deletion strains, locus YMR263W, strain SAP30, hits give low values 0.997 | S. cerevisiae deletion strains, locus YMR307W, strain GAS1, hits give low values 1.02 | S. cerevisiae deletion strains, locus YNL067W, strain RPL9B, hits give low values 1.01 | S. cerevisiae deletion strains, locus YNL071W, strain lat1, hits give low values 1.02 | S. cerevisiae deletion strains, locus YNL128W, strain TEP1, hits give low values 0.965 | S. cerevisiae deletion strains, locus YNL183C, strain NPR1, hits give low values 0.98 | S. cerevisiae deletion strains, locus YNL209W, strain ssb2, hits give low values 1.02 | S. cerevisiae deletion strains, locus YNL233W, strain BNI4, hits give low values 1.01 | S. cerevisiae deletion strains, locus YNL248C, strain rpa49, hits give low values 0.923 | S. cerevisiae deletion strains, locus YNL250W, strain rad50, hits give low values 0.985 | S. cerevisiae deletion strains, locus YNL271C, strain bni1, hits give low values 0.97 | S. cerevisiae deletion strains, locus YNL298W, strain CLA4, hits give low values 0.975 | S. cerevisiae deletion strains, locus YNL307C, strain MCK1, hits give low values 0.978 | S. cerevisiae deletion strains, locus YNL322C, strain KRE1 (second series), hits give low values 1.03 | S. cerevisiae deletion strains, locus YNL322C, strain KRE1, hits give low values 0.991 | S. cerevisiae deletion strains, locus YNR049C, strain mso1, hits give low values 1.02 | S. cerevisiae deletion strains, locus YNR052C, strain pop2, hits give low values 0.966 | S. cerevisiae deletion strains, locus YOL006C, strain TOP1, hits give low values 0.984 | S. cerevisiae deletion strains, locus YOL012C, strain htz1 0.838 | S. cerevisiae deletion strains, locus YOL147C, strain pex11, hits give low values 0.978 | S. cerevisiae deletion strains, locus YOR001W, strain rrp6, hits give low values 1.03 | S. cerevisiae deletion strains, locus YOR061W, strain CKA2, hits give low values 0.99 | S. cerevisiae deletion strains, locus YOR069W, strain VPS5, hits give low values 0.981 | S. cerevisiae deletion strains, locus YOR070C, strain gyp1, hits give low values 1.02 | S. cerevisiae deletion strains, locus YOR080W, strain dia2, hits give low values 1.03 | S. cerevisiae deletion strains, locus YOR083W, strain WHI5, hits give low values 0.985 | S. cerevisiae deletion strains, locus YOR106W, strain vam3, hits give low values 0.981 | S. cerevisiae deletion strains, locus YOR136W, strain idh2, hits give low values 0.976 | S. cerevisiae deletion strains, locus YOR144C, strain elg1, hits give low values 0.978 | S. cerevisiae deletion strains, locus YOR184W, strain ser1, hits give low values 0.986 | S. cerevisiae deletion strains, locus YOR231W, strain MKK1, hits give low values 1.05 | S. cerevisiae deletion strains, locus YOR265W, strain rbl2, hits give low values 1.01 | S. cerevisiae deletion strains, locus YOR270C, strain vph1, hits give low values 1.01 | S. cerevisiae deletion strains, locus YOR290C, strain snf2, hits give low values 1.03 | S. cerevisiae deletion strains, locus YOR316C, strain cot1, hits give low values 0.965 | S. cerevisiae deletion strains, locus YPL051W, strain arl3, hits give low values 1.01 | S. cerevisiae deletion strains, locus YPL078C, strain atp4, hits give low values 0.974 | S. cerevisiae deletion strains, locus YPL106C, strain sse1, hits give low values 1.06 | S. cerevisiae deletion strains, locus YPL240C, strain hsp82, hits give low values 1.02 | S. cerevisiae deletion strains, locus YPL241C, strain CIN2, hits give low values 0.991 | S. cerevisiae deletion strains, locus YPL256C, strain CLN2, hits give low values 1.05 | S. cerevisiae deletion strains, locus YPR119W, strain clb2, hits give low values 0.982 | S. cerevisiae deletion strains, locus YPR141C, strain kar3, hits give low values 0.974 | S. cerevisiae deletion strains, locus YPR163C, strain tif3, hits give low values 0.975 | S. cerevisiae deletion strains, locus YPR167C, strain met16, hits give low values 0.981 | S. cerevisiae deletion strains, strain wtn01, hits give low values 0.971 | S. cerevisiae strains, strain wild type, hits give low values 0.996

From PubChem BioAssay AID1159580 (chemical genetic matrix, 2015)
